Measurements published in PubChem BioAssay AID485346 (Sanford-Burnham Center for Chemical Genomics, 2010).
Screen size: about 330,000 compounds; about 10,000 (3%) were called active.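 The calls were made as follows: active = inhibition of at least 50% at 8 µM in the primary screen; inactive = the rest.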 This excerpt belongs to a sample that is enriched for actives.

The compounds below were run against Protein Mdm4 (Homo sapiens) + E3 ubiquitin-protein ligase Mdm2 (Homo sapiens) (UniProt O15151+Q00987) (assay: inhibitors of human Mdm2-MdmX association, primary screen, cell-based, luminescence, split luciferase, SaOS-2, uHTS (AID 485346)). Conditions: SaOS-2 split-luciferase Mdm2/MdmX complementation, at 8 µM, active compounds read high.
Protein Mdm4 (Homo sapiens) + E3 ubiquitin-protein ligase Mdm2 (Homo sapiens), sequence (O15151 whole entry, looked up): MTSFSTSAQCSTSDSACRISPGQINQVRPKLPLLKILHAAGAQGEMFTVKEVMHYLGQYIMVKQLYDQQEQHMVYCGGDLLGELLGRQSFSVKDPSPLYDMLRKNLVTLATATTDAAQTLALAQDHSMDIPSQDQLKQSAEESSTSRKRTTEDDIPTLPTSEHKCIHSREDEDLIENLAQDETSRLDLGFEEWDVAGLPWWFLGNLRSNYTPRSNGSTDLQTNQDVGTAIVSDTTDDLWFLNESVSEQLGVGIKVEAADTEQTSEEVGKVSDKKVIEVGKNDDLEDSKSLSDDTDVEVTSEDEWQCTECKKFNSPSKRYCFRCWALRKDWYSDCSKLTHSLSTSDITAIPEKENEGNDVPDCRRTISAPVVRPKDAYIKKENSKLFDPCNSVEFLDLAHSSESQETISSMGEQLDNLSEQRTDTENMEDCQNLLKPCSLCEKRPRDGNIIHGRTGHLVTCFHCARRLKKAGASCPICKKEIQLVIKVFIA
Protein Mdm4 (Homo sapiens) + E3 ubiquitin-protein ligase Mdm2 (Homo sapiens), sequence (Q00987 whole entry, looked up): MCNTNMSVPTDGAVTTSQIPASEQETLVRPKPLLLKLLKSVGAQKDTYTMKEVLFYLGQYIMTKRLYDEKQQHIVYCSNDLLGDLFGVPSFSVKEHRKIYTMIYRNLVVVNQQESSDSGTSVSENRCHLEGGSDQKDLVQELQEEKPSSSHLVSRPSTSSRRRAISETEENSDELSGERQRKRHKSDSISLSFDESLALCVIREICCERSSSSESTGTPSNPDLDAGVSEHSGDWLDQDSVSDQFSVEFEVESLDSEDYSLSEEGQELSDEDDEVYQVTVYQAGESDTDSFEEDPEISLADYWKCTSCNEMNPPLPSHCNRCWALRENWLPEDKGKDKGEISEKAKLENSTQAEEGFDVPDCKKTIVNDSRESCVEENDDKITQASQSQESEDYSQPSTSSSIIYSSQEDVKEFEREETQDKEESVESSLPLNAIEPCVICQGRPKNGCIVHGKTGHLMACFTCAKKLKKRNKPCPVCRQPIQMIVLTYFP

| SMILES | inhibition |
| --- | --- |
| CCOn1c(=O)c(=O)n(O)c2ccccc21 | 3.67% (inactive) |
| CC(NC(=O)c1ccccc1F)c1cccc2ccccc12 (stereo not given) | 3.89% (inactive) |
| COc1ccc(-n2c(O)c(C=NCC(c3ccco3)N3CCCC3)c3ccccc3c2=O)cc1OC (stereo not given) | 15.6% (inactive) |
| O=C(c1[nH]ncc1-c1ccc(Cl)cc1)C1CO1 (stereo not given) | 78.2% (active) |
| Cc1ccc(Oc2nc(-c3ccccn3)nc3ccccc23)cc1 | 60.4% (active) |
| C=C(C)COc1ccc(-c2n[nH]c(C)c2-c2ccccc2)c(O)c1 | 53.7% (active) |
| O=C(CC(O)(C(F)(F)F)C(F)(F)F)Nc1ccc(Cl)c(Cl)c1 | 83.5% (active) |
| COc1ccc(NC(=O)C(=O)NCC(=O)Nc2cccc(C(F)(F)F)c2)cc1 | 12.2% (inactive) |
| COc1ccc(-c2cc(C3CCN(c4ncccc4[N+](=O)[O-])CC3)[nH]n2)cc1 | 56.4% (active) |
| Cc1nn(-c2ccccc2)c2sc(C(=O)N(Cc3ccco3)C(C)C(=O)NC(C)(C)C)cc12 (stereo not given) | 50.9% (active) |
| CC(=O)Nc1ccc(S(=O)(=O)N(CCc2ccccc2)CC(=O)N/N=C/c2ccc(C(=O)O)cc2)cc1 | -1.72% (inactive) |
| CCOc1ccc(/C=C2\SC(=S)N(NC(=O)c3ccncc3)C2=O)cc1OC | -7.45% (inactive) |
| COc1cc(/C=C/C(=O)OCC(=O)NCCCc2ccccc2)ccc1O | -15.8% (inactive) |
| OC(COc1ccc(F)cc1Cl)CN1CCc2ccccc2C1 (stereo not given) | -9.27% (inactive) |
| COc1cc(N2C(=O)CC3(CCCC3)CC2=O)cc(OC)c1OC | 20% (inactive) |
| O=C(CN1C(=O)CCS(=O)(=O)c2ccccc21)NCc1ccc(F)cc1 | 13.2% (inactive) |
| COc1cccc(CNC(=O)CN2C(=O)NC(Cc3ccccc3)(c3ccccc3)C2=O)c1 (stereo not given) | -11% (inactive) |
| COc1cc(C(CCN2CCN(c3ccccc3)CC2)c2c(OC)cc(OC)c3ccc(=O)oc23)cc(OC)c1OC (stereo not given) | 15.2% (inactive) |
| CC(Oc1ccc2c(-c3ccccc3)cc(=O)oc2c1)C(=O)NC(Cc1c[nH]c2ccccc12)C(=O)O (stereo not given) | 15.6% (inactive) |
| CN1CCN(C2Cc3ccc(Cl)cc3Sc3ccc(F)cc32)CC1 (stereo not given) | 54.3% (active) |

| SMILES | inhibition |
| --- | --- |
| O=c1ccc2cc(S(=O)(=O)NCCCc3ccccc3)ccc2[nH]1 | 23.1% (inactive) |
| COc1cccc(NC(=O)CSc2nnc(C3CCCCC3)n2N)c1 | 18.3% (inactive) |
| O=C(/C=C/c1ccc(Cl)c([N+](=O)[O-])c1)c1cccnc1 | 84.3% (active) |
| COc1ccc(-c2sc3ccc(OC)cc3c2C#Cc2ccccn2)cc1 | 40.5% (inactive) |
| CCOc1cc(N2CCOCC2)c(OCC)cc1NC(=O)c1cc(C)nc2ccccc12 | -16.5% (inactive) |
| Cc1cccc(N2CCN(C(=O)c3cc4c(=O)[nH]c5ccccc5c4n3C)CC2)c1C | 40.5% (inactive) |
| O=C(CN1C(=O)c2cccc3cccc1c23)Nc1ccccc1 | 26.2% (inactive) |
| N#C/C(=C\c1ccccc1)c1n[nH]c(Cn2cncn2)n1 | -1.38% (inactive) |
| Cc1ccc(S(=O)(=O)NCC(=O)Nc2ccc3c(c2)OCCO3)cc1 | 10% (inactive) |
| CCOC(=O)c1ccc(NC(=O)c2nc[nH]c2C(=O)N[C@@H](CCCCNC(=O)OC(C)(C)C)C(=O)OC(C)(C)C)cc1 | 53.6% (active) |
| CCN(C(=O)COC(=O)CCC(=O)c1cccs1)C1CCCCC1 | 18.7% (inactive) |
| Cc1cc(C(=O)CCl)c(C)n1CC1COc2ccccc2O1 (stereo not given) | 78.9% (active) |
| Nc1cc(N2CCCCCC2)c2nonc2c1[N+](=O)[O-] | 25.5% (inactive) |
| CC(=O)N1CCC(N(C(=O)Nc2ccc(Cl)cc2)C(C)C)CC1 | -29% (inactive) |
| OCC1(Cc2ccccc2C(F)(F)F)CCN(Cc2cccc3cnccc23)CC1 | -16.9% (inactive) |
| CN(CCc1ccccn1)C(=O)CCC1CCCN(Cc2ccccc2OC(F)F)C1 (stereo not given) | -29.3% (inactive) |
| CCCc1nc2oc3c(OCC)ncnc3c2c2c1COC(C)(C)C2 | -1.2% (inactive) |
| Cc1nc(N2CCN(c3ccccn3)CC2)c2c(C)c(C(=O)Nc3ccc(F)cc3)sc2n1 | 35.2% (inactive) |
| COc1ccc(-c2cc(-c3ccc(N)cc3)nc(N)c2C#N)cc1OC | 32.6% (inactive) |
| O=C(c1cc(=O)c2ccccc2o1)N1CCN(c2ccccc2)CC1 | 17.2% (inactive) |

| SMILES | inhibition |
| --- | --- |
| N#CC1=C(N)OC2=C(C(=O)CCC2)C1C1CC=CCC1 (stereo not given) | -10% (inactive) |
| CS(=O)(=O)c1ccc2nc(NC(=O)c3ccc(N4CCCC4=O)cc3)sc2c1 | 56.8% (active) |
| Cc1c(NC(=O)C(C)OC(=O)c2ccccc2O)c(=O)n(-c2ccccc2)n1C (stereo not given) | 13.1% (inactive) |
| COc1ccc(CCNC(=O)/C(C#N)=C2\N=C(NC(=O)c3cccs3)c3ccccc32)cc1 | -11.7% (inactive) |
| COc1ccc(OCC(=O)NNC(=O)C2CCC2)cc1 | 4.55% (inactive) |
| O=C(COC(=O)CN1C(=O)C2CCCCC2C1=O)Nc1ccc(F)c(F)c1F (stereo not given) | 34.5% (inactive) |
| COc1ccc2nc(/N=C(\N)NC(=O)Nc3ccccc3)nc(C)c2c1 | 29% (inactive) |
| CCCN=C1N(C)C[C@@H]2[C@@H]3C(=O)N(Cc4ccccc4)C(=O)[C@@H]3[C@](C)(C(=O)OC)N12 | -2.26% (inactive) |
| C/C(=N/OC(=O)c1ccc(Br)cc1)c1ccc(C)cc1 | 5.85% (inactive) |
| CCC1(C)NC(=O)N(CC(=O)N2CCN(c3cccc(Cl)c3)CC2)C1=O (stereo not given) | 13.3% (inactive) |
| Cc1ccc(Nc2nc(N)nc(CSc3nnc(C)s3)n2)cc1 | -6.62% (inactive) |
| Cc1nnc(SC(C(=O)Nc2cc(Cl)cc(Cl)c2)c2ccccc2)[nH]c1=O (stereo not given) | -11% (inactive) |
| Cc1cccc(NC(=O)c2cccnc2Cl)n1 | 2.81% (inactive) |
| COc1ccc(-c2c(C)cc3oc(=O)cc(-c4ccccc4)c3c2C)cc1OC | 7.66% (inactive) |
| Cc1ccc(CNC(=O)[C@@H](NC(=O)Cc2ccccc2)C(C)C)cc1 | 33.2% (inactive) |
| C=CCn1c(SCc2c(C)noc2C)nc2sc3c(c2c1=O)CCC(C)C3 (stereo not given) | 52.5% (active) |
| Cc1sc2nc(CC(N)=O)[nH]c(=O)c2c1-c1ccccc1 | -7.25% (inactive) |
| Cc1ccccc1NC(=O)NNC(=O)OC(C)(C)C | 20.7% (inactive) |
| COC(=O)c1ccccc1NC(=O)CSc1nnnn1C | -3.43% (inactive) |
| Cc1nnc(SCCCCSc2nnc(C)c(=O)[nH]2)[nH]c1=O | -27.7% (inactive) |
